For some of these results: Results with a measured potency or affinity are listed apart.
Legend:
Set-up in all cases: scale not given: direction of the effect not stated beside the values
[1] = target: Protein translocase subunit SecA (Escherichia coli (strain K12)) (UniProt P10408); test: Assay to Identify E. coli SecA ATPase Inhibitors; format: functional; settings: 30 µM
[2] = target: T1, Ubiquitin-activating enzyme e1, putative (Leishmania donovani (strain BPK282A1)) (UniProt E9BSI1); test: Leishmania donovani Ubiquitin Activating Enzyme (LdE1); format: functional; settings: 30 µM
T1 sequence (whole entry): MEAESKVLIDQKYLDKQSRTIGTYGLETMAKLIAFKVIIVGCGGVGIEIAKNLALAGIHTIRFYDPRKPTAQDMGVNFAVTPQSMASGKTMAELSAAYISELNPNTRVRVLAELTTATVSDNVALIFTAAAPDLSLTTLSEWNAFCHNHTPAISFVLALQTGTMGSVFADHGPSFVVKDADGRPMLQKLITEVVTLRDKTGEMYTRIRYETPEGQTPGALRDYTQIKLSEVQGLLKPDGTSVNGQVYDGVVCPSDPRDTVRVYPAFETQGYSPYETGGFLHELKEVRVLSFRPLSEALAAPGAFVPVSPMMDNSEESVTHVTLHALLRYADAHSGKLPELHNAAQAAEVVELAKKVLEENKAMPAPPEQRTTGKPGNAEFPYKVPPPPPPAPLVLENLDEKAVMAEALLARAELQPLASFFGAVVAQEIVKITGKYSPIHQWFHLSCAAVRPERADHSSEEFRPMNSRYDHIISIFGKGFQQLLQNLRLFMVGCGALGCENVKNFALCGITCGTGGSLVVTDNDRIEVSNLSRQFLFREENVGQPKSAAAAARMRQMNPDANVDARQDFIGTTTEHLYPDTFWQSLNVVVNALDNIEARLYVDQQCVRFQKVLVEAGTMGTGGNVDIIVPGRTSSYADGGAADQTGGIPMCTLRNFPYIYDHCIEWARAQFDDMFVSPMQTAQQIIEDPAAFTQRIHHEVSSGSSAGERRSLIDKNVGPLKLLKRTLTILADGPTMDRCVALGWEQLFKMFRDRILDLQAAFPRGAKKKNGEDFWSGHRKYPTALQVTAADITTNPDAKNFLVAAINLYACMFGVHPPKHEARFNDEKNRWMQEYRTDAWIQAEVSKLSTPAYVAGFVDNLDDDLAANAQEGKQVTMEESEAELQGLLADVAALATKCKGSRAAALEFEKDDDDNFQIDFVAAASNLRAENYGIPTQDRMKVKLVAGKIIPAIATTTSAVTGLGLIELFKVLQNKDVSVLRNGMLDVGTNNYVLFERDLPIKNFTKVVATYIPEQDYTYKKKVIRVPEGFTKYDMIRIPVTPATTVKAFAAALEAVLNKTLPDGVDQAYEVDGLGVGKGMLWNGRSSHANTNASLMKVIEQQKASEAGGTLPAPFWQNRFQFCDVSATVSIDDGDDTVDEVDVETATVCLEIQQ

[3] = target: AMP-activated protein kinase, AMPK (Homo sapiens) (UniProt P54646+O43741+P54619+Q9UGJ0+Q9Y478+Q13131+Q9UGI9); test: AMP-dependent Kinase enzyme assay. An in vitro enzyme assay that detects ADP turnover that is directly proportional to AMPK activity. This uses naive AMPK that is activated during the assay with MK-8722; format: functional; settings: 30 µM
[4] = target: Sialic acid-binding Ig-like lectin 9 (Homo sapiens) (UniProt Q9Y336); test: Hs-Siglec9 ALPHAscreen SOP 20170721; settings: 10 µM
Sequence of Sialic acid-binding Ig-like lectin 9 (Homo sapiens) (Q9Y336 whole entry): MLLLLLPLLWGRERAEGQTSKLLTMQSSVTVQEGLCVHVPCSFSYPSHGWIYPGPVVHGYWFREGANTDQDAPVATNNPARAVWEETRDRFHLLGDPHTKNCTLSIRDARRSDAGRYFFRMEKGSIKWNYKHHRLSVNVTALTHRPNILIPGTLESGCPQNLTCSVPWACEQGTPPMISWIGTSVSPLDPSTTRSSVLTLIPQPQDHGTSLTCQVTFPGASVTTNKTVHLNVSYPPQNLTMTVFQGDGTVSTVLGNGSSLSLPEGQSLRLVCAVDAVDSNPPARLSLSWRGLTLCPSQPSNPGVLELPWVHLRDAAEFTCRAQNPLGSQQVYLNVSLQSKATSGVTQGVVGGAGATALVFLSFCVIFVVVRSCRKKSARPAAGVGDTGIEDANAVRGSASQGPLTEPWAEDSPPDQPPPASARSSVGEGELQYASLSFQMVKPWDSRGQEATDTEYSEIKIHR

Trypanosoma cruzi = test: Trypanosoma cruzi phosphomannomutase and mannose-1-phosphate guanylyltransferase assay; format: functional; settings: 10 µM
[5] = target: T2, Arginase-2, mitochondrial (Homo sapiens) (UniProt P78540); test: in vitro enzyme assay to detect the production of urea directly proportional to the activity of Arginase II; format: functional; settings: 33.3 µM; further: in the data most compounds retested in dose-response had high values
T2 sequence (whole entry): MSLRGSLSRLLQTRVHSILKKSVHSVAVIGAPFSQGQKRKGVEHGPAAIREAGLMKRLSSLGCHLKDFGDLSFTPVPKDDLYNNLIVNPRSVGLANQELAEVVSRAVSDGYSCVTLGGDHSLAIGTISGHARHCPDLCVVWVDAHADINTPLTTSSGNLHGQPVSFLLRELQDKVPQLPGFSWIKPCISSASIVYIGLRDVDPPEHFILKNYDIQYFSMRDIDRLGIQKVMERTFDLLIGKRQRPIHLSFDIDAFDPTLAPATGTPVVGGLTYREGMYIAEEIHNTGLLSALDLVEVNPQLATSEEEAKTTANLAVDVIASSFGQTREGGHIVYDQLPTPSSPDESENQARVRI

[6] = target: T3, Proteasome subunit beta (Trypanosoma cruzi) (UniProt O96673); test: Trypanosoma cruzi proteasome chymotrypsin-like activity (TcProtChymo) assay.; further: in the data most compounds retested in dose-response had high values; format: functional; settings: 9.37 µM
T3 sequence (whole entry): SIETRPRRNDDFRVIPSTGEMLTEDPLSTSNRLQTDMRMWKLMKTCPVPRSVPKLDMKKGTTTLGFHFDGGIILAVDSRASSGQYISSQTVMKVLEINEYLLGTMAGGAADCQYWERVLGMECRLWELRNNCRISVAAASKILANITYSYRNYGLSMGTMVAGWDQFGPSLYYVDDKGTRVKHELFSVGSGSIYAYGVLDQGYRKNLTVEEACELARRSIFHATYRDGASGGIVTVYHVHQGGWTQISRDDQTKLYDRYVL

Homo sapiens = species on record: Homo sapiens; test: To identify inhibition of the IFN signalling (Jak-Stat) pathway via expression of an eGFP reporter gene under the control of an IFN-stimulated response element (ISRE) containing MxA promoter.; format: functional; settings: 30 µM
[7] = target: T4, Tyrosyl-tRNA synthetase, putative (Trypanosoma cruzi (strain CL Brener)) (UniProt Q4DSP6); test: Trypanosoma cruzi tyrosyl tRNA synthetase (TcYRS) _High Tyrosine SOP; format: functional; settings: 30 µM; further: in the data most compounds retested in dose-response had high values
T4 sequence (whole entry): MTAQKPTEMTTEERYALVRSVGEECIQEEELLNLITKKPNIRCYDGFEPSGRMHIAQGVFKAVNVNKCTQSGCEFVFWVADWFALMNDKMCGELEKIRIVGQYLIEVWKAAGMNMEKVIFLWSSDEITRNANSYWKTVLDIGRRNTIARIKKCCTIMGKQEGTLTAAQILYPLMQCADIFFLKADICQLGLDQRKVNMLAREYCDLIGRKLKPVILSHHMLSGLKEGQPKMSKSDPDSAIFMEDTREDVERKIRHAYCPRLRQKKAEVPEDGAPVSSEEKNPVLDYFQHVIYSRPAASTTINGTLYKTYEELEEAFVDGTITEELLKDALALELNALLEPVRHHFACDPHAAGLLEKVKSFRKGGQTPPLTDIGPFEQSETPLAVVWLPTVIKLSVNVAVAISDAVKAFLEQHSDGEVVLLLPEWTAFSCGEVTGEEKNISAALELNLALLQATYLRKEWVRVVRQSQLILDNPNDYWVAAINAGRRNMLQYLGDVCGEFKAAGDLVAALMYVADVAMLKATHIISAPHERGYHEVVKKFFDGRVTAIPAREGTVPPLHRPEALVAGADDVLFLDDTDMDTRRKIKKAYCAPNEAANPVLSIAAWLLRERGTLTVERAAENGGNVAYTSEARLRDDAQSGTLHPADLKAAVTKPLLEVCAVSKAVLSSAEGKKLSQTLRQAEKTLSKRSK

[8] = target: T4, Tyrosyl-tRNA synthetase, putative (Trypanosoma cruzi (strain CL Brener)); test: Trypanosoma cruzi tyrosyl tRNA synthetase (TcYRS) SOP; format: functional; settings: 30 µM
[9] = target: Chromo domain-containing protein 1 (Saccharomyces cerevisiae (strain ATCC 204508 / S288c) (Baker's yeast)) (UniProt P32657); test: ScCHD-1 Enzyme Inhibition Assay; format: functional; settings: 30 µM; further: in the data most compounds retested in dose-response had high values
Sequence of Chromo domain-containing protein 1 (Saccharomyces cerevisiae (strain ATCC 204508 / S288c) (Baker's yeast)) (P32657 whole entry, the tested form may be a part): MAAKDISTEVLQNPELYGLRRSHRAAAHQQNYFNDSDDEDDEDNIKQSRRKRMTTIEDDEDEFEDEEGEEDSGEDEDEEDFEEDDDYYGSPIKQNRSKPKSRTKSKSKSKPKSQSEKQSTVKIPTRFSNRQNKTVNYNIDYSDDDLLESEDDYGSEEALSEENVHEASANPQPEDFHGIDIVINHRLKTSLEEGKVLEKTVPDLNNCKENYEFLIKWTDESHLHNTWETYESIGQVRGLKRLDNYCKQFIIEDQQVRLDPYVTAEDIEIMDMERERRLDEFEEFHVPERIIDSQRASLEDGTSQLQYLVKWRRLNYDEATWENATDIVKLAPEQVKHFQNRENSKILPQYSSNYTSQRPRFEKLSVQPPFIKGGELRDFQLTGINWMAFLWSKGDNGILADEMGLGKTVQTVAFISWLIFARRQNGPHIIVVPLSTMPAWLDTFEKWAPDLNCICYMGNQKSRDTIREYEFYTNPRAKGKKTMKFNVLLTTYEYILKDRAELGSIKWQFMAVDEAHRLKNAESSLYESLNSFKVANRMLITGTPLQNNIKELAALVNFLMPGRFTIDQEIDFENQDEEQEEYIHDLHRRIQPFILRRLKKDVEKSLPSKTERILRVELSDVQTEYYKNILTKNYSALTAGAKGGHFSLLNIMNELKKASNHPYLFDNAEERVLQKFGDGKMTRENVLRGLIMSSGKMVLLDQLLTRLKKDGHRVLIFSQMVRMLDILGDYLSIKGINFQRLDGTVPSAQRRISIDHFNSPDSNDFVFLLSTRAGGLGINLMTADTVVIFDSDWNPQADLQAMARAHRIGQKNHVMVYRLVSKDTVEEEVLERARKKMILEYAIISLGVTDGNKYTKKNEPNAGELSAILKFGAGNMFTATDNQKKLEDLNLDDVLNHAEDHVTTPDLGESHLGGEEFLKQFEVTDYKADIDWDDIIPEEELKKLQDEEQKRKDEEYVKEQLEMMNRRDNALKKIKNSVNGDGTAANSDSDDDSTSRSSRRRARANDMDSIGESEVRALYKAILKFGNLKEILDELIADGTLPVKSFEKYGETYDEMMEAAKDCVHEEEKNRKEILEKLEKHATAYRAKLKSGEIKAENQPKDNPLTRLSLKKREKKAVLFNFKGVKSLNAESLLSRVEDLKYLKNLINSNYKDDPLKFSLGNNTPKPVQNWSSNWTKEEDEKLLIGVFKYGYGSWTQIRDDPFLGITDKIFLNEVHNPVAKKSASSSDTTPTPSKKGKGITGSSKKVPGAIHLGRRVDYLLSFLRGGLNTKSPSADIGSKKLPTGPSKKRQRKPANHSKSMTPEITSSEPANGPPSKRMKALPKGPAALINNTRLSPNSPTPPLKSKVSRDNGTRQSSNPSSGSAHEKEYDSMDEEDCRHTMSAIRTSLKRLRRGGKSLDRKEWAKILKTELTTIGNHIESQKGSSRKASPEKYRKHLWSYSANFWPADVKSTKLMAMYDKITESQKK

Sequence of Protein translocase subunit SecA (Escherichia coli (strain K12)) (P10408 whole entry): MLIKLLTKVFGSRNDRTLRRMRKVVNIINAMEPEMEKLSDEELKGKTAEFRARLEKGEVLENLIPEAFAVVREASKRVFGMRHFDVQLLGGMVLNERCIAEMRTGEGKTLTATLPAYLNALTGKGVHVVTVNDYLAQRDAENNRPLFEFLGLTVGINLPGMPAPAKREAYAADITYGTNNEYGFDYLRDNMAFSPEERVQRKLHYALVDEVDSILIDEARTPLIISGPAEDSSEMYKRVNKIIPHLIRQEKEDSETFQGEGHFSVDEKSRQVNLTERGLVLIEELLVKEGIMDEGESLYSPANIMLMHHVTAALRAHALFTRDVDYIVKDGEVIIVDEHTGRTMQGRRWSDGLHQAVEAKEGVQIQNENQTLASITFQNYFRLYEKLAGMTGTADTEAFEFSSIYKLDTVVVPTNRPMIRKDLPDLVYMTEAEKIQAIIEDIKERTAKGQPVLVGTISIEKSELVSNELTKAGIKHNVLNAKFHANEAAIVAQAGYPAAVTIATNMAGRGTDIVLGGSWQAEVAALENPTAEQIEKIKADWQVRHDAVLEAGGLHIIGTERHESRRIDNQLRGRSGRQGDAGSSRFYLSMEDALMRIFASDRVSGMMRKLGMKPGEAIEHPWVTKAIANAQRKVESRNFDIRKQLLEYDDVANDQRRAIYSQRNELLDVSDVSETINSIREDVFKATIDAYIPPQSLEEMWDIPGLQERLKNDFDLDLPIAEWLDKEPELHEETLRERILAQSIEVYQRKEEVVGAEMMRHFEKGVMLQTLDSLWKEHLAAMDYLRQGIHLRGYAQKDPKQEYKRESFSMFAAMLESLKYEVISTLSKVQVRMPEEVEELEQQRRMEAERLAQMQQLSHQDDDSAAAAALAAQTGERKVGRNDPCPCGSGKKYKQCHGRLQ

Structure (SMILES)	Percent Effect [1]	Percent Effect [2]	Percent Effect [3]	Percent Effect [4]	Percent Effect (Trypanosoma cruzi)	Percent Effect [5]	Percent Effect [6]	Percent Effect (Homo sapiens)	Percent Effect [7]	Percent Effect [8]	Percent Effect [9]
COc1cccc(N2CCN(C(=O)[C@H](O)C3CCCCC3)CC2=O)c1	-1.35%	5.41%	2.95%	1.44%	2.32%	2.38%	21%	3.62%	8.99%	17.1%	-2.64%
CC(C)Cc1noc(CN2CCN(C(=O)c3ccco3)CC2)n1	1.31%	2.74%	2.5%	1.08%	3.17%	0%	8.99%	5.51%	5.21%	8.64%	-2.76%
CC(=O)Nc1nc(C(=O)Nc2ccc(F)cc2)cs1	-2.09%	15.6%	28%	-6.42%	-1.86%	-15.4%	16.7%	8.03%	7.62%	18.8%	3.31%
COc1ccc(-c2nc(CN3CCCC3Cn3cccn3)no2)cc1 (configuration not stated)	-6.58%	7.79%	-5.32%	11.9%	8.99%	-6.41%	9.12%	12.7%	5.83%	21.9%	-11.9%
O=C(CCn1cccn1)N1C[C@@H]2CC[C@H](C1)N(Cc1ccccn1)C2=O	-3.32%	5.41%	-4.57%	4.2%	2.51%	0.476%	1.72%	3.77%	5.82%	14.6%	-3.35%
OC(CN1CCN(Cc2ccc(F)cc2)CC1)C1CC1 (configuration not stated)	-4.82%	8.22%	-8.34%	-6.79%	0.392%	1.82%	4.61%	2.15%	6.45%	20%	-4.22%
CC(=O)N1CCO[C@@H]2CN(C(=O)c3cc(C)oc3C)CC[C@@H]2C1	-6.41%	10.8%	-31.2%	-10.6%	-1.07%	0.319%	7.75%	19.1%	0%	0%	-3.96%
c1cc2nccc(CC3CCCN(Cc4ncc[nH]4)CC3)c2cn1 (configuration not stated)	-2.14%	9.46%	4.64%	12.8%	5.34%	-2.09%	9.98%	12.3%	11.8%	24.7%	-17.2%
CC(O)CN1CCN(C(=O)c2ccc(Br)o2)CC1 (configuration not stated)	-4.28%	15.8%	17.9%	-7.51%	-3.57%	3.45%	8.69%	22.7%	4.41%	9.76%	-12.7%
O=C(NCCCNCC1CNc2ccnn2C1)c1ccccc1 (configuration not stated)	0.663%	2.7%	-9.29%	-3.11%	0.193%	4.29%	16.6%	9.18%	5.82%	14.6%	-3.29%
CC1CCN(c2ncc3c(n2)CN(c2ccc4c(c2)OCO4)C3=O)CC1	-4.8%	7.79%	-3.15%	7.77%	0.492%	-9.65%	14.1%	-2.83%	5.38%	11.1%	1.03%
O=C(c1ccc[nH]1)N1C[C@H](OCc2cccnc2)[C@H]2COC[C@H]21	-4.86%	0%	2.4%	-3.13%	1.17%	-1.25%	12.3%	-27.9%	8.91%	-3.66%	-5.43%
NS(=O)(=O)CCNC(=O)C1(c2ccc(Br)cc2)CC1	2.05%	7.79%	-1.42%	6.68%	4.23%	-13.8%	13%	-0.291%	2.15%	16.1%	-2.63%
O=C(c1ccccn1)N1Cc2nccn2CC(COc2cccnc2)C1 (configuration not stated)	0.812%	13.3%	0.132%	2.56%	-0.193%	-54.7%	4.96%	20.5%	4.17%	15%	-4.96%
Cc1cc(C)nc(Nc2cc(C3CCCN(C)C3)nc(C)n2)n1 (configuration not stated)	-3.56%	9.46%	-3.72%	6.27%	1.19%	-1.62%	9.2%	1.68%	4.3%	11.7%	-18.4%
Cc1nc(N2CCOCC2)nc2c1CCN(C(=O)NC1CCCC1)CC2	-0.181%	6.67%	-1.67%	-6.84%	-11%	-6.16%	19.2%	0.0839%	-2.12%	0%	-10.6%
CCC1CN(C(=O)c2ccc(=O)[nH]c2)CCC(=O)N1Cc1ccccc1 (configuration not stated)	-1.75%	4.17%	-3.51%	-12.5%	-3.21%	3.09%	14%	14.1%	0%	2.56%	-2.44%
